Experimental findings from PubChem BioAssay are described below.

Calls of active or inactive are those of the source. No stated cut-off is given here; in the data, active means inhibition above about 36%; inactive means the rest.

The term inhibition denotes the change of the read-out against control, counted positive when it falls.

For the test, the system named is transactivating tegument protein VP16 (Human herpesvirus 1). Nature of the test: compounds suppressing VP16-driven luciferase signal – cell-based, luminescence, single concentration, counter-screen for SRC2 inhibitor project (AID 652007). The conditions noted are these: cell-based VP16 transactivation luciferase reporter, at 8.9 µM, active compounds read high. (The purpose of a counterscreen is to sort out artefacts and off-target activity.)
Regarding `COc1ccc(/C=C/c2nc3ccccc3c(=O)o2)cc1`, the inhibition was 38.4% (active).

On to `Cc1nnsc1C(=O)NC1CCCc2c1cnn2-c1ccc(C(C)(C)C)cc1` (stereo not given), for which the inhibition was 13.8% (inactive).

As for `Cc1scc(C(=O)N/N=C/c2ccc([N+](=O)[O-])o2)c1C`, the inhibition is 62.4% (active).

Take `O=C(CCl)N1CCN(S(=O)(=O)Cc2ccccc2)CC1`: the inhibition was 12.1% (inactive).

Regarding `Cc1ccc(C(=O)Sc2cccccc2=O)cc1`, the inhibition was 92.9% (active).

Regarding `COc1ccc(CCNc2ncnc3sc(C)cc23)cc1OC`, the inhibition was 16.6% (inactive).

In the case of `CC(=O)c1c(C)[nH]c(C(=O)COc2cc(C)ccc2C(C)C)c1C`, the inhibition is 17.3% (inactive).

With `COc1ccc(-c2noc(CCCC(=O)NC3CCCC3)n2)cc1`, the inhibition was 48.8% (active).

In the case of `CC1C/C(=C/c2ccncc2)C(=O)/C(=C/c2ccncc2)C1` (stereo not given), the inhibition was 93.7% (active).

As to `C=CC(=O)N1C/C(=C/c2ccc(Cl)cc2)C(=O)/C(=C\c2ccc(Cl)cc2)C1`, the inhibition is 97% (active).

As to `CCN(Cc1ccc(OC)c(F)c1)C(=O)CCl`, the inhibition is 31.8% (inactive).

As to `O=C(CSc1ncccc1C(=O)O)Nc1ccc2c(c1)OCCO2`, the inhibition was -2.25% (inactive).

Take `O=C(NCCOc1cccnc1)c1ccc(OC2CCN(Cc3ccccn3)CC2)cc1`: the inhibition was 15.9% (inactive).

With `Brc1ccc2ncnc(NCc3ccccc3)c2c1`, the inhibition is 21.7% (inactive).

Take `CN(C)CCC(=O)N1C/C(=C/c2ccccc2)C(=O)/C(=C\c2ccccc2)C1`: the inhibition was 86.8% (active).

Regarding `CC(=O)NC(c1cccc([N+](=O)[O-])c1)c1ccc2cccnc2c1O` (stereo not given), the inhibition was 0.91% (inactive).

On to `COc1ccc(-c2cc(-c3nc4ccccn4c3NCc3ccccc3)ccc2OC)cc1`, for which the inhibition was 96.8% (active).

On to `COc1ccc(C)cc1NS(=O)(=O)c1ccc(-c2cnc(C3CC3)o2)cc1`, for which the inhibition is 6.98% (inactive).

As for `Cn1cnc([N+](=O)[O-])c1Oc1ccc2ccccc2c1`, the inhibition was 11.9% (inactive).

`CC(C)(C)c1ccc(Oc2ccc(NC(=O)C3CC=CCC3C(=O)O)cc2)cc1` (stereo not given): the inhibition is 8.31% (inactive).

Turning to `COc1ccc(NC(=O)/C(Cl)=C(/Cl)S(=O)Cc2ccccc2)cn1` (stereo not given), the inhibition is 95.8% (active).

Take `O=C(NCCc1c[nH]c2ccccc12)c1ccc([N+](=O)[O-])o1`: the inhibition was 2.92% (inactive).

On to `CCCCCc1c(CC)ncn1CCc1ccccc1OC`, for which the inhibition was 2.9% (inactive).

With `CC(C)(C)C(=O)Nc1cc2nn(-c3ccccc3)nc2cc1Cl`, the inhibition is 88.2% (active).

For the compound `Cc1ccc(NC(=O)C2=C(c3ccccc3)S(=O)(=O)CCS2(=O)=O)cc1`, the inhibition was 92.8% (active).
